Screens: PubChem, National Center for Advancing Translational Sciences (NCATS)
IDH1 R132H inh – inhibitors of human mutant IDH1 R132H; IDH1-R132H enzyme, NADPH consumption, diaphorase/resazurin fluorescence; Potency, µM (titrated, usually from 76.6 µM), actives largely listed as inhibitors; hit rate 0.093% among 390,000; further: nearly all actives have a fitted effect of over 65% in size
Target sequence (O75874 whole entry R132H, stated change not applied): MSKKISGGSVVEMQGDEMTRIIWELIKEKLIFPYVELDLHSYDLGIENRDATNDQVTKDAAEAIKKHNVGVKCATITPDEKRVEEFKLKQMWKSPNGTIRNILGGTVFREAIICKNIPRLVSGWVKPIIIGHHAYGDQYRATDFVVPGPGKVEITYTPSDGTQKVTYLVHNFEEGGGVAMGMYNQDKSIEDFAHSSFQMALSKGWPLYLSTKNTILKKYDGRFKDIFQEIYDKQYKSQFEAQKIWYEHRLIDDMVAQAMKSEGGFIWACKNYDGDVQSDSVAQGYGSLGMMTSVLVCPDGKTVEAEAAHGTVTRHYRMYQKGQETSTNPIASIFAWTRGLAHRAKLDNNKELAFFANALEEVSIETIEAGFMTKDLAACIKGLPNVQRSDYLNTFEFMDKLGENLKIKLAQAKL
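IDH1-R132H (0.5 ug/mL dispensed) in pH 7.5 Tris buffer was preincubated 30 min with compound, then given a substrate mix of 0.016 mM NADPH and 2 mM alpha-KG for 80 min at room temperature; remaining NADPH was read by diaphorase/resazurin fluorescence.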
Vif-A3G inh – Vif-A3G binding inhibition; hit rate 0.076% among 410,000; HeLa A3G-eYFP + Vif (tagged APOBEC3G with the HIV-1 protein that degrades it), YFP fluorescence, overnight; Potency, µM (titrated, usually from 46.1 µM), most hits filed as inhibitors; Q9HC16; further: nearly all actives have a fitted effect of over 60% in size
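HeLa cells stably expressing Vif and C-terminally eYFP-tagged A3G, seeded overnight at 37 deg C, then exposed to compound by pintool overnight at 37 deg C. Rise in yellow fluorescence (Ex 488/Em 500-530, Acumen) marks blocked Vif-driven A3G degradation.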
PTHR1 ag – PTHR1 (human) receptor agonism. AID 743266. HEK293 GP2 PTHR1 cells, GloSensor cAMP luminescence, 1 h. hit rate 0.075% among 410,000. Potency, µM (series often up to 115 µM), actives largely listed as activators; further: nearly all actives have a fitted effect of over 55% in size
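HEK-293-derived GP2 cells expressing PTHR1 and a GloSensor cAMP reporter, 3,000/well, plated overnight, given luciferin plus IBMX (each 0.5 mM as added) for 1 h at 37 °C, then compound for 1 h at 37 °C. Luminescence was read after 15 min at room temperature.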
LDHA block – inhibitors of human lactate dehydrogenase A. P00338. purified LDHA, NADH/diaphorase-resazurin fluorescence; active compounds read low. activity change, % (values are at about 110 or 230 µM). hit rate 0.15% among 480,000. AID 1347041; in the data active means activity change below about -30%; inconclusive means mostly about -25% to -30%
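Enzyme activity of human lactate dehydrogenase 5 (2 nM; 0.06 mM NADH, 0.2 mM pyruvate, 5 min, RT) is measured via a resazurin/diaphorase fluorescence readout of residual NADH.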
Vif-A3F inh – Vif-A3F binding inhibition | hit rate 0.2% among 390,000 | Potency, µM (doses to about 46.1 µM) | HeLa A3F-eYFP + Vif (tagged APOBEC3F with the HIV-1 protein that degrades it), YFP fluorescence increase | AID 602313; further: nearly all actives have a fitted effect of over 65% in size
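HeLa cells stably expressing A3F-eYFP plus Vif, plated and incubated overnight at 37 deg C, then exposed to compounds overnight at 37 deg C. Blocked degradation read as raised yellow fluorescence (Ex 488/Em 500-530).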
PINK1 expr mod – PINK1 expression modulation; PINK1 immunofluorescence, high-content cytometry, 24 h; Potency, µM (series often up to 76.6 µM), most hits filed as activators; hit rate 0.2% among 410,000; AID 624263; active means well fitted activation curve with a large enough effect; inconclusive means small, poorly fitted or top-dose-only effect; cell line not stated here; further: nearly all actives have a fitted effect of over 65% in size
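Compound titrations (5 concentrations, 24 h) on a stable cell line; DMSO and CCCP controls. Endpoint: fixed-cell PINK1 immunofluorescence with mitochondrial, cell and nuclear markers, scanned by microplate cytometer.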
Hits are given with their value; i = inactive; ? = inconclusive; nt = no result shown; ! = not confirmed by another sample. Sampled rows, rich in hits. Any-hit rate of the full collection: about 0.59%. Unless noted, the call rests on the fitted dose curve; in most records, active means well fitted curve in the direction sought with a large enough effect; inconclusive means small, poorly fitted or top-dose-only effect, or another doubt; inactive means no such curve, though single readings can be large; an effect the other way counts as inactive or inconclusive.

SMILES	IDH1 R132H inh	Vif-A3G inh	PTHR1 ag	LDHA block	Vif-A3F inh	PINK1 expr mod
CCOc1nc2ccccc2nc1C(=O)Nc1cc(OC)c(OC)c(OC)c1	nt	nt	nt	i	nt	nt
Cc1cccn2cc(COc3cccc(C(=O)O)c3)nc12	nt	nt	nt	i	nt	nt
O=[N+]([O-])c1ccc(O)c(/C=N/NC(=S)Nc2ccc(Cl)cc2Cl)c1	i	i	i	i	?	40µM
N#CC1(C#N)C(C(N)=O)C1c1ccccc1 (stereo not drawn)	i	i	i	i	i	i
COc1cccc(Nc2ncc3nc(-c4cn(C)c5ccccc45)c(=O)n(C[C@H]4CCCO4)c3n2)c1	nt	nt	nt	nt	nt	2.5µM
N#Cc1c(C(F)(F)F)cc(-c2ccccc2)nc1SCC(=O)Nc1sc2c(c1C#N)CCC2	i	?	i	i	?	13µM
CC1Cc2ccccc2N1C(=O)CSc1ccccc1 (stereo not drawn)	i	i	i	i	i	i
CCCCNC(=S)Nc1cccc(Cl)c1	nt	nt	nt	i	nt	nt
COc1cccc(C2c3c(-c4ccccc4O)n[nH]c3C(=O)N2Cc2cccnc2)c1 (stereo not drawn)	i	i	i	i	i	i
O=C(Nc1nc2c(Cl)cccc2s1)c1ccc(Br)o1	i	i	i	i	i	14µM
CCc1cc(/C=C/c2ccnc3ccccc23)ccc1N(C)C	nt	?	nt	i	nt	i
O=C(Nc1sc2c(c1C(=O)O)CCCCC2)c1cccs1	i	i	i	-42	i	i
O=C(Nc1cc(Cl)ccc1O)c1snnc1-c1ccccc1	i	i	i	i	i	11µM
O=C(c1ccccc1)N1CCCCC(S(=O)(=O)c2ccc3ccccc3c2)C1=O (stereo not drawn)	i	i	i	i	i	5.01µM
O=C(Nc1cccc(C(F)(F)F)c1)C1=CCN(Cc2ccc(F)cc2)CC1	nt	nt	nt	i	nt	nt
CCOC(=O)/C(C#N)=C\c1ccc(N)cc1	nt	nt	nt	i	nt	nt
COc1cc(/C=C2/SC(=S)N(CCC(=O)Nc3ccccc3)C2=O)cc(OC)c1OC	i	?	i	i	11µM	i
CC1=CCCC(C)(C)C1/C=C/C(C)=N\Nc1cc(C(F)(F)F)ccc1Cl (stereo not drawn)	nt	nt	nt	i	nt	nt
CCCCN(C(=O)CCC(=O)Nc1cc(C)on1)C(C(=O)NC1CCCC1)c1ccc(F)cc1 (stereo not drawn)	i	i	i	i	i	i
CCCOC(=O)C1=C(C)Nc2nnnn2C1c1cc(Br)ccc1OCC (stereo not drawn)	nt	nt	nt	-32	nt	nt
CCNC(=O)NC(=O)C(C)N(C)CC(=O)Nc1cccc2ccccc12 (stereo not drawn)	nt	nt	nt	-33.3	nt	nt
Cc1cc(=O)n2c(n1)NC(Nc1ccc(F)cc1)=NC2c1cccs1 (stereo not drawn)	nt	nt	nt	-37.4	nt	nt
Cc1ccc(Cl)cc1NC(=O)Cn1nc(C(=O)O)c2ccccc2c1=O	nt	nt	nt	i	nt	nt
Cc1cccc(NC(=O)CC(C)(C(=O)O)c2ccccc2)c1C (stereo not drawn)	nt	nt	nt	i	nt	nt
Cc1sc2cc3c(c(C(=O)c4ccccc4)[n+]2c1C)-c1cccc2cccc-3c12	i	i	i	i	i	?
SMILES	IDH1 R132H inh	Vif-A3G inh	PTHR1 ag	LDHA block	Vif-A3F inh	PINK1 expr mod
CC(C)c1nc2cc(NC3CCCCNC3=O)ccc2o1 (stereo not drawn)	nt	nt	nt	i	nt	nt
O=C(NC1CCCCC1)N(Cc1nc2ccccc2c(=O)[nH]1)C1CCCCC1	i	i	i	i	i	i
CC1CC(C)CN(CC(=O)c2c[nH]c3ccccc23)C1 (stereo not drawn)	i	?	i	i	32µM	i
Cc1ccc(NC(=O)CSc2nc3ccccc3n2CCC#N)cc1C	nt	nt	nt	i	nt	nt
CC1CCc2c(sc(NC(=O)c3cccs3)c2C(=O)O)C1 (stereo not drawn)	i	i	i	-40	i	i
CCn1c(CSc2nccn2C)nc2cc(C(=O)O)ccc21	i	i	i	i	i	i
COC(=O)c1c(NC(=O)c2cccs2)sc2c1CCC(C)C2 (stereo not drawn)	i	i	i	i	i	i
Cc1c(S(=O)(=O)N2CCCC2c2ccc(Cl)cc2)cnn1C(F)F (stereo not drawn)	nt	nt	nt	i	nt	nt
CCc1ccc(NC(=O)Nc2ccc3c(c2)N(C)C(=O)CS3)cc1	i	i	i	i	i	18µM
O=C(CN1C(=O)S/C(=C\c2cc(Cl)c(O)c(Cl)c2)C1=O)Nc1ccccc1	i	?	i	i	13µM	i
O=C(Cn1ccc2c(Cl)cccc21)Nc1ccc2c(c1)OCO2	nt	nt	nt	i	nt	nt
C#CCNC(=O)N1CCN(c2cccc(Cl)c2)CC1	nt	nt	nt	i	nt	nt
Cn1c(CCCOc2ccc(Cl)cc2Cl)nnc1SCC(=O)Nc1nccs1	i	i	i	i	i	12.6µM
CCC1(C)Cc2c(sc3nnn(CC(=O)Nc4ccc(C)cc4)c(=O)c23)CO1 (stereo not drawn)	i	i	i	i	i	10µM
O=C(Nc1ccc(Cl)cc1)Nc1ccon1	i	20µM	i	i	i	i
Cc1nccn1C(c1ccccc1)c1ccccc1	i	i	i	-34	i	i
O=C1COc2ccc(-c3csc(Nc4ccccc4C(F)(F)F)n3)cc2N1	nt	nt	nt	i	nt	nt
COc1ccc(NC(=O)Cc2nnc(SCC(=O)NC34CC5CC(CC(C5)C3)C4)n2C)cc1	nt	nt	nt	i	nt	nt
COCc1c(C(=O)N2CCN(Cc3nc4ccccc4s3)CC2)oc2ccccc12	i	i	i	-32.6	i	i
CN(Cc1ccc(-c2ccc(Cl)cc2)o1)C(=O)CNC(=O)c1ccc(F)cc1	nt	nt	nt	i	nt	nt
Cc1ccc2oc(/N=C(\N)NC(=O)C(C)(C)C)nc2c1	i	i	i	i	22.4µM	i
Cc1[nH]c2ccc(C(=O)NCCN3CCCCCC3)cc2c1C	i	i	i	i	i	i
COc1ccc(-c2cnc3c(NC=O)cc(-c4ccccc4)cn23)cc1OC	nt	1.8µM	i	i	nt	i
O=C(Nc1cc(C(F)(F)F)ccc1-n1cncn1)c1ccc([N+](=O)[O-])o1	i	?	i	i	13µM	i
CCN(CC)S(=O)(=O)c1cc([N+](=O)[O-])ccc1N=Nc1c(O)[nH]c2ccccc12	i	i	i	i	13µM	11µM
Cc1cc(C)n(-c2ccc(C(=O)OCC(=O)NC3CCS(=O)(=O)C3)cc2)n1 (stereo not drawn)	nt	nt	nt	-30	nt	nt
Cc1cc(C(=O)COC(=O)c2cccs2)c(C)n1Cc1ccco1	nt	nt	nt	-33	nt	nt
COc1ccc(CCN(C)Cc2ccc(OC)c(OCc3ccccc3)c2)cc1OC	i	i	i	i	i	i
CCN(CC)S(=O)(=O)c1cc(-c2n[nH]c(=O)c3ccccc23)ccc1C	nt	nt	nt	-33	nt	nt
